# Bioassay records from PubChem.
# Shown are actives, neighbours in structure and some others; about 11% of the full set was active somewhere.
# BAZ2B block – BAZ2B (human) inhibition; AID 504333; AlphaScreen BAZ2B-H3K14Ac peptide displacement; Q9UIF8; 360,000 compounds, 4.4% hits; Potency, µM (series often up to 114 µM), for inactives: top-dose activity change, negative = inhibition, hits mostly inhibitors; note: % is set by controls: 0 for no effect and ±100 for the full control effect; nearly all actives have a fitted effect of over 60% in size
#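 BAZ2B 50 nM plus b-H3(5-23)K14Ac 50 nM, PBS pH 7.4/0.01% Tween-20, 30 min RT; compound added (max 110 uM), 30 min RT; streptavidin donor/Ni-chelate acceptor beads 10 ug/mL final, 20 min dark; AlphaScreen read.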
# G9a inh – blocks human histone lysine methyltransferase G9a. Q96KQ7. G9a H3K9 monomethylation, AlphaScreen, 2 h. Potency, µM (highest dose often 102 µM), for inactives: top-dose activity, negative = inhibition, usual class: inhibitors. 350,000 compounds, 8.8% hits; note: % is set by controls: 0 for no effect and ±100 for the full control effect; nearly all actives have a fitted effect of over 75% in size
# Target sequence (Q96KQ7 913-1193 limits assumed): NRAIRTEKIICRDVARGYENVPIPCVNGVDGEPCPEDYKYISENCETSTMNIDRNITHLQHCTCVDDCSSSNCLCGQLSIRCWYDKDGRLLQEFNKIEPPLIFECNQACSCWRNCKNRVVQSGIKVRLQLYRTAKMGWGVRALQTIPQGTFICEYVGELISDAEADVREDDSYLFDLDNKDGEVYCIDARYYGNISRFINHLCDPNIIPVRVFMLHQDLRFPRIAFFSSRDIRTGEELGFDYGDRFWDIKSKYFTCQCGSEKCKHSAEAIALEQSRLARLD
#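 Readings reflect AlphaScreen signal from monomethyl-H3K9 antibody detection. HMT at 20 nM; substrate b-H3K9 500 nM; cofactor SAM 20 uM; 2 h RT reaction; compounds tested as titrations in qHTS with 15 min preincubation.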
# HP1b chromo inh – inhibitors of HP1-beta chromodomain binding to methylated histone tails. Potency, µM (titrated, usually from 114 µM), without a hit: at the highest dose activity change, negative = inhibition, usual class: inhibitors. AlphaScreen HP1-beta / biotin-H3K9me3 peptide binding. 390,000 compounds, 0.56% hits; note: nearly all actives have a fitted effect of over 70% in size
#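 Compound inhibition of the preformed complex between 50 nM HP1-beta and 50 nM biotinylated H3K9me3 peptide was read by AlphaScreen. Buffer was PBS pH 7.4 with 0.01% Tween-20. Incubations ran 30 min at room temperature, with 10 ug/mL donor/acceptor beads.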
# PLK1 PBD block – inhibitors of human PLK1 polo-box domain binding. P53350. Plk1 PBD binding of FITC phosphopeptide, fluorescence polarization. Potency, µM, without a hit: max response, negative = inhibition, usual class: inhibitors. 360,000 compounds, 2.8% hits; note: series mostly up to about 57 µM; % is set by controls: 0 for no effect and ±100 for the full control effect; nearly all actives have a fitted effect of over 65% in size
# VDR inhibitor – vitamin D3 receptor (human) inhibition; P11473; VDR-SRC2-3 peptide fluorescence polarization, 2 h; Potency, µM, for inactives: max response, negative = inhibition, actives largely listed as inhibitors; 400,000 compounds, 0.93% hits; AID 504847; note: % is set by controls: 0 for no effect and ±100 for the full control effect
# Target sequence (P11473 whole entry, looked up): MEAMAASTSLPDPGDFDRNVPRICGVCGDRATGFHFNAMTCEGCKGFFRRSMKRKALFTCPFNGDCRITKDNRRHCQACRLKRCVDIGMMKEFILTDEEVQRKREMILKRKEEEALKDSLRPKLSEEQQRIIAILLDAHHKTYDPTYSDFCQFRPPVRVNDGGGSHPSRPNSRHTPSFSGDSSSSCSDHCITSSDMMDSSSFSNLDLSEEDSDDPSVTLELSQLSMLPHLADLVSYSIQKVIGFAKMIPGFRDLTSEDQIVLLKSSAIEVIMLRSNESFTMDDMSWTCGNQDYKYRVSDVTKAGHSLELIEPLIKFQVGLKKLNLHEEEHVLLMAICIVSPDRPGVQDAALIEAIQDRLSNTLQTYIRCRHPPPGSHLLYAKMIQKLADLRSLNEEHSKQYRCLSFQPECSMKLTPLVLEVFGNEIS
#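 Fluorescence polarization assay of small-molecule disruption of VDR binding to coregulator peptide SRC2-3. Compounds and controls pin-transferred, then read after 2 h incubation at ambient room temperature.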
# JMJD2A Tudor inh – inhibitors of human JMJD2A Tudor domain | AID 504339 | AlphaScreen JMJD2A-Tudor / H3K4me3 peptide binding | 390,000 compounds, 4.4% hits | Potency, µM (titrated, usually from 114 µM), for inactives: at the top dose activity change, negative = inhibition, actives largely listed as inhibitors | O75164; note: % is set by controls: 0 for no effect and ±100 for the full control effect; nearly all actives have a fitted effect of over 50% in size
# Starred values were filed as active, the others as inactive; ? = inconclusive; nt = no result shown; [ ] = remark or other dose. Calls come from the whole dose curve; as a rule, active = well fitted curve in the direction sought with a large enough effect; inconclusive = small, poorly fitted or top-dose-only effect, or another doubt; inactive = no such curve, though single readings can be large; an effect the other way counts as inactive or inconclusive. Potency is the fitted concentration of half-maximal effect.
SMILES,BAZ2B block,G9a inh,HP1b chromo inh,PLK1 PBD block,VDR inhibitor,JMJD2A Tudor inh
O=c1c(-c2ccccc2)nc2cnc(N3CCOCC3)nc2n1C1CC1,nt,4%[0.501 µM],nt,nt,-16%,nt
O=C(NCC1CCCO1)c1ccc(OC2CCN(C(=O)C3CC3)CC2)cc1 (stereo not drawn),0%,33%[59 µM],57%,1%,1%,-8%
O=C(Nc1ncc([N+](=O)[O-])s1)c1cccc([N+](=O)[O-])c1,-25%,?,9%,-18%,-4%,-29%
Cc1c(C(=O)N2CCN(CCc3ccccn3)CC2)oc2ccc(Cl)cc12,-14%,12%[59 µM],14%,-12%,-10%,-12%
CC(=O)Nc1ccc(Nc2nc(C)nc3c2oc2ccccc23)cc1,-4%,-4%[12.7 µM],57%,-17%,13%,-13%[57.1 µM]
CCCc1sc(N)nc1-c1ccc(Cl)cc1,-37%,45µM*,-2%,4%,-6%,-35%
Cc1cc(N2CCC(C)CC2)nc2ccc(NC(=O)Cc3c(F)cccc3Cl)cc12,-8%,-14%[59 µM],12%,nt,-4%,3%
O=C(c1ccc(Cn2ccc([N+](=O)[O-])n2)cc1)N1CCN(Cc2ccccc2)CC1,-13%,nt,5%,-5%,14%,-24%
O=C(c1ccc(-c2cccc([N+](=O)[O-])c2)o1)N1CCN(c2ccc([N+](=O)[O-])cc2)CC1,4%,?,1%,-1%,-10%,-13%
CCc1noc(C)c1C(=O)N1CCN(S(=O)(=O)c2ccc(Cl)s2)CC1,-5%,8%[12.7 µM],32%,-2%,8%,-4%
Cc1cc(C(=O)NCc2ccccc2Cl)n(-c2ccccc2)n1,1%,10%,-3%,27µM*,-19%,?
COc1ccccc1/C=C1\SC(=S)N(NS(=O)(=O)c2ccc(C)cc2)C1=O,50µM*,?,-18%,27µM*,-3%,?
O=C(Cn1nc(-c2ccco2)ccc1=O)Nc1ccc(Br)cc1,?,25µM*,?,21µM*,?,-27%
O=C(O)COc1ccccc1/C=N/NC(=O)c1ccc(F)cc1,?,45µM*,16%,-7%,1%,-16%
CCOc1cc(CNc2ccc3c(c2)CCC3)ccc1OC,?,45µM*,nt,nt,nt,nt
Cc1ccc(S(=O)(=O)NCCc2nnc3ccc(SCc4cccc(F)c4)nn23)cc1,-35%,3%[59 µM],36%,nt,-1%,-13%
CC(C(=O)Nc1ccc2c(c1)OCO2)N(C)CC(=O)Nc1ccc(Cl)cc1 (stereo not drawn),nt,nt,?,1%,-9%,2.2µM*
CC(C)[C@H]1COC(NC2=N[C@@H](C(C)C)CO2)=N1,15%[57.1 µM],nt,13%,1%,3%,-18%
O=C(N/N=C/c1cc(Cl)cc([N+](=O)[O-])c1O)c1cccc(S(=O)(=O)N2CCOCC2)c1,25µM*,50µM*,-32%,-7%,-14%,40µM*
CC(C)CC(CSc1ccc(Br)cc1)N1CCN(CC(C)C)CCC1=O (stereo not drawn),nt,nt,76%,nt,-20%,39%
NS(=O)(=O)c1ccc(N/N=C/c2ccc(O)c(O)c2O)c([N+](=O)[O-])c1,35µM*,nt,13µM*,3µM*,?,8.9µM*
COCC(C)NS(=O)(=O)c1ccc(C(=O)NC(Cc2ccccc2)c2ccccc2)cc1 (stereo not drawn),3%,6%,4%,-6%,-20%,-15%
CCCN1C(=O)C2(SC(NC(C)=O)=NN2C(C)=O)c2cc(C)ccc21 (stereo not drawn),-3%,-5%,38%,2%,-2%,-5%
O=C(Nc1ccon1)c1cc2c(s1)CCCC2,-6%,?,13%,-11%,13%,-22%
CCNC(=O)CSc1nnc(-c2cc(-c3ccc(Cl)cc3)nc3ccccc23)o1,-27%,20%[59 µM],17%,-12%,4%,-7%
SMILES,BAZ2B block,G9a inh,HP1b chromo inh,PLK1 PBD block,VDR inhibitor,JMJD2A Tudor inh
CCOC(=O)C1(CC2CCCCO2)CCN(C(=O)Nc2cccc(SC)c2)CC1 (stereo not drawn),-5%,-7%,?,21µM*,-10%,?
CSC(SC)=C(C#N)C(=O)c1ccccc1,-18%,50µM*,-20%,11µM*,?,-3%
Cc1ccc(-c2nnc(Nc3ccc(Br)cc3)c3ccccc23)cc1S(=O)(=O)N1CCN(C)CC1,?,-32%[59 µM],32%,nt,-8%,?
O=C1C(Cc2ccccc2)Nc2ncnc(N3CCN(c4ccccc4)CC3)c2N1Cc1ccccc1 (stereo not drawn),?,?,6%,?,-16%,63µM*
CCOc1ccc(N=Nc2ccc(O)c3ncccc23)cc1,?,40µM*,-8%,-4%,-3%,?
Cc1ccc(S(=O)(=O)CCC(=O)Oc2ccc3c(C)cc(=O)oc3c2)cc1,-1%,50µM*,15%,?,?,?
Cc1cc2nn(-c3ccc(Cl)cc3)nc2cc1N,?,13µM*,24%,-9%,-24%,20%
CC(=O)Nc1ccc2nc(SCC(=O)Nc3ccc(N4CCOCC4)c(Cl)c3)sc2c1,11µM*,43%[0.501 µM],22%,-10%,-12%,-21%
O=C(CCc1ccc(Oc2cc([N+](=O)[O-])cc([N+](=O)[O-])c2)cc1)N1CCCCC1,25µM*,?,-58%,-6%,-6%,56µM*
c1coc(-c2ccc3nncn3c2)c1,nt,nt,nt,15µM*,nt,nt
Nc1c(Cl)ncnc1N/N=C/c1cccnc1,-23%,40µM*,10%,-7%,-11%,?
Cn1c(N)c(C(=O)COC(=O)c2cc(-c3ccco3)nc3ccccc23)c(=O)n(Cc2ccccc2)c1=O,?,7.9µM*,nt,nt,nt,nt
COc1ccc(-n2c(-c3ccc(C)cc3)n[nH]c2=S)cc1,-7%,4µM*,-1%,-3%,-16%,20µM*
O=C(Nc1ccc2c(c1)CCC2)c1cnc(Cl)c(Cl)c1,2%,-3%,6%,21µM*,3%,-29%
CC1=C(C)/C(=N\OS(=O)(=O)c2ccc(C)cc2)C=CC1=O,25µM*,20µM*,?,?,28µM*,56µM*
COc1cc(/C=C/c2nc3cc(Cl)ccc3c(=O)n2-c2cccc(C(F)(F)F)c2)cc(OC)c1OC,1%,4%[59 µM],27%,nt,12%,-12%
CCOc1ccc(NC(=O)COC(=O)Cn2cnc3ccccc32)cc1,nt,nt,16%,-3%,-13%,-14%
O=C(CSc1nnc(NC(=O)C2CC(=O)N(c3ccccc3)C2)s1)NC1CCCC1 (stereo not drawn),2%,1%,14%,6%,3%,-3%
O=C(NCc1cccc(Cl)c1)c1ccc2nc(N3CCOCC3)sc2c1,-3%,nt,-17%,27µM*,-24%,-23%
COc1ccc(Cc2nc3ccc(C(=O)NC(C)Cc4ncccc4C)cc3o2)cc1OC (stereo not drawn),-23%,22%,10%,-2%,5%,-24%
